Source: PubChem BioAssay
This is a sample that favours compounds with a hit; in the whole collection about 2.9% have one here.
EPAC2 antag = validation of human EPAC2 antagonists. Potency, µM (top dose mostly 112 µM), for the others: at the top dose activity, negative = inhibition, most hits filed as inhibitors. Q8WZA2. AID 1645886. EPAC2 Rap1B BODIPY-GDP exchange, fluorescence. actives 1.7% (n = 16,000);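 also: 100% = activation by cAMP agonist control; nearly all actives have a fitted effect of over 40% in size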
Target sequence (Q8WZA2 whole entry, looked up): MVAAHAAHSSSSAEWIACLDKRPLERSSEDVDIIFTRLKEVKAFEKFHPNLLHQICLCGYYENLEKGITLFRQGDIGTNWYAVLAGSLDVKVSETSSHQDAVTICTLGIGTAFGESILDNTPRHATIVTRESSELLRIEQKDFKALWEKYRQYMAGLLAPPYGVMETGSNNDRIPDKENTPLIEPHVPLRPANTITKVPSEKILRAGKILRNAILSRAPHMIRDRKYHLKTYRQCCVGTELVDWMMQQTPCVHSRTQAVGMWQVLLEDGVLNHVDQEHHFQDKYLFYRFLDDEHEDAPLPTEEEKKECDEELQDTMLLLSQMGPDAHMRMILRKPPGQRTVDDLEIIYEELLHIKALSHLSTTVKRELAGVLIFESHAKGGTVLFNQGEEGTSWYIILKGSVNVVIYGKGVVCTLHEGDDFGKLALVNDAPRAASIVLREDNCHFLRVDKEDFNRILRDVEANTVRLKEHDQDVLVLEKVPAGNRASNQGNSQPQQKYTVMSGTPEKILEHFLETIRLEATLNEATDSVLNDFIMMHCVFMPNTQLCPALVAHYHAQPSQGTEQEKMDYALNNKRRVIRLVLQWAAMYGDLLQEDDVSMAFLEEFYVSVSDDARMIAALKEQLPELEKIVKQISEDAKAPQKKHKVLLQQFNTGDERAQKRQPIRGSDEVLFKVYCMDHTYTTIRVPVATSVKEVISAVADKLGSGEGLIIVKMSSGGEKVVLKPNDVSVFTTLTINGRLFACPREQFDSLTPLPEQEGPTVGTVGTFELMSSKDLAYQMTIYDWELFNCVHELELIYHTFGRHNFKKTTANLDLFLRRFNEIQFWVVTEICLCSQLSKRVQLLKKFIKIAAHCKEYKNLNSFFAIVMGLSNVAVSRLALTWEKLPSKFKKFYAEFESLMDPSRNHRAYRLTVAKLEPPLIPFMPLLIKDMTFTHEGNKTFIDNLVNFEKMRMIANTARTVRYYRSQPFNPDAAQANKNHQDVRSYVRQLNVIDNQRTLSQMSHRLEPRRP
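Normalized against a 6.5 mM cAMP agonist control, compounds were tested on 100 nM EPAC2 exchanging Rap1B-bound BODIPY-GDP (250 nM) for 50 uM GDP. Fluorescence drop (ex 480, em 540 nm) was tracked at room temperature over 30 min at 5-min intervals.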
EPAC1 ag val = validation of human EPAC1 agonists | O95398 | EPAC1 Rap1b BODIPY-GDP exchange, fluorescence | Potency, µM, without a hit: max response, positive = active, hits mostly activators | actives 1% (n = 16,000); also: nearly all actives have a fitted effect of over 70% in size
An asterisk follows results filed as active; ? = inconclusive; ! = a repeat was not active; [ ] = another dose, or the depositor's remark. Calls follow the shape of the dose curve; as a rule, active = well fitted curve in the direction sought with a large enough effect; inconclusive = small, poorly fitted or top-dose-only effect, or another doubt; inactive = no such curve, though single readings can be large; an effect the other way counts as inactive or inconclusive. Unless noted, % is scaled to controls: 0 for no effect and ±100 for the full control effect; potency is read from the fitted curve at half-maximal effect.

SMILES	EPAC2 antag	EPAC1 ag val
COc1ccc(-c2nc3cnc(Oc4ccccc4)nc3n(CCC#N)c2=O)cc1	-28%	?
COc1ccc2c(c1)OCC(Cc1ccc(OC)c(OC)c1)C2=O (stereo unspecified)	45µM*	?
CCCCC[C@H](O)CC[C@H]1[C@H](O)CC(=O)[C@@H]1CCCCCCC(=O)O	-18%[11.4 µM]	-14%
O=C(NC1CCCCC1)[C@@H]1CC=C[C@@H]2CCN(C3CCCCC3)C(=O)[C@@H]21	-5%	24%
CCNc1ncc2nc(-c3ccc(OC)cc3)c(=O)n(-c3ccc(OC)cc3)c2n1	1%	-52%
N#CCCn1c(=O)c(-c2ccccc2)nc2cnc(Nc3ccccc3)nc21	-19%	23%
Cc1cnc(SCc2ccccn2)nc1C1CCCN(C(=O)c2ccc(-c3ccccc3F)cc2)C1 (stereo unspecified)	?	27%
CCCCCCCC[N+](C)(C)CCCCCCCC	4%	20%
COC(=O)C1=C(C)NC(C)=C(C(=O)OCC(C)=O)C1c1ccccc1[N+](=O)[O-] (stereo unspecified)	-8%	9%
COc1ccc(CNc2ccnc(-c3cccc(C#N)c3)n2)c(OC)c1	-51%	112µM*
COc1ccc(-n2c(=O)c(-c3cccs3)nc3cncnc32)cc1	-5%	3%
CCC(C)C(=O)OC1CC(C)C=C2C=CC(C)C(CCC3CC(O)CC(=O)O3)C21 (stereo unspecified)	2%	-16%
CC(=O)N[C@@H](CSC/C=C(\C)CCC=C(C)C)C(=O)O	-14%[11.4 µM]	-8%
CC[C@@]1(O)C(=O)OCc2c1cc1n(c2=O)Cc2cc3c([N+](=O)[O-])cccc3nc2-1	-17%	6%
CC1(C)C(OC(=O)CCC(=O)O)CC[C@]2(C)C1CC[C@@]1(C)C2C(=O)C=C2[C@@H]3C[C@@](C)(C(=O)O)CC[C@]3(C)CCC21C (stereo partly specified)	4µM*	?
CC1(C)[C@@H](O[C@H]2O[C@H](C(=O)O)[C@@H](O)[C@H](O)[C@H]2O[C@@H]2O[C@H](C(=O)O)[C@@H](O)[C@H](O)[C@H]2O)CC[C@]2(C)[C@H]3C(=O)C=C4[C@@H]5C[C@@](C)(C(=O)O)CC[C@]5(C)CC[C@@]4(C)[C@]3(C)CC[C@@H]12	?	-18%
Cc1nc2cnc(N(C)C)nc2n(Cc2cccs2)c1=O	-30%	-14%
CCOC(=O)c1ccc(NC(=O)CN2CCCCC2)cc1	13%	?
O.O.O.O.O.O.O.O=S(=O)([O-])[O-].[Co+2]	50µM*	-32%
COc1ccc(-c2oc3cc(OC)c(OC(C)=O)c(OC)c3c(=O)c2OC)cc1OC(C)=O	-10%	-14%
N=C(N)c1ccc(/C=C/c2ccc(C(=N)N)cc2O)cc1	9%	21%
CCCCCCCCCCCCCC[N+](C)(C)Cc1ccccc1	8%	-36%
Oc1ccc(Cl)cc1Cc1cc(Cl)ccc1O	89µM*!	?
C(=C\c1nccc2ccccc12)/c1ccc(N2CCOCC2)cc1	6%	100µM*
Nc1ncnc2c1nc(Br)n2[C@@H]1O[C@H]2COP(=O)(O)O[C@@H]2[C@@H]1O	1.3µM*	?
SMILES	EPAC2 antag	EPAC1 ag val
COCC(=O)N1CCC2(CC1)CCN(C(=O)Nc1cccc(C#N)c1)CC2	-21%	126µM*
CCOC(=O)C(CCc1ccccc1)NC(C)C(=O)N1C(C(=O)O)CC2CCCC21 (stereo unspecified)	-10%	13%
COc1cccc(-c2nccc(NCc3cccc(C)c3)n2)c1	?	-119%
CCN1CCc2nc(N)oc2CC1	-5%	-5%
COCCn1c(=O)c(-c2cccs2)nc2cnc(N(C)C)nc21	43%	112µM*
CC1=C(C(=O)OC(C)C)[C@@H](c2cccc3nonc23)C([N+](=O)[O-])=C(C)N1	-51%	-1%
CN(C)c1ccc(/C=C/c2ccnc3c2ccc2c(/C=C/c4ccc(N(C)C)cc4)ccnc23)cc1	?	-5%
CCCC(=O)NCCc1c2n(c3ccc(OC)cc13)CCCc1ccccc1-2	14µM*	5%
Cc1ccc(C(=O)Nc2ccc(S(=O)(=O)O)c3cc(S(=O)(=O)O)cc(S(=O)(=O)O)c23)cc1NC(=O)c1cccc(NC(=O)Nc2cccc(C(=O)Nc3cc(C(=O)Nc4ccc(S(=O)(=O)O)c5cc(S(=O)(=O)O)cc(S(=O)(=O)O)c45)ccc3C)c2)c1	-8%	89µM*!
COc1cccc(Nc2ncc3nc(-c4cc(F)cc(F)c4)c(=O)n(CCC#N)c3n2)c1	?	112µM*
CN1CCN(CCCN2c3ccccc3Sc3ccc(Cl)cc32)CC1	35µM*!	14%
CC(=O)N1CCC2(CCCN(c3cccc(-c4ccccc4)c3)C2)CC1	45µM*	100µM*
COCCn1c(=O)c(-c2ccc(OC)cc2)nc2cnc(Nc3ccccc3)nc21	-18%	-19%
COc1ccc(-c2nc3cnc(N(C)C)nc3n(-c3ccccc3)c2=O)cc1	30%	-94%
Cc1[nH]c2ccccc2c1/C=C/c1nccc2ccccc12	?	28%
O=C(c1ccco1)N1CCC2(CC1)CN(c1cccc(-c3ccccc3)c1)C2	?	100µM*
CN/C(=C\[N+](=O)[O-])NCCSCc1ccc(CN(C)C)o1	0%	-1%
Clc1cccc(Cl)c1NC1=NCCN1	-8%	5%
N#Cc1cccc(-c2nc(NCCN3CCOCC3)c3ccccc3n2)c1	-26%	6%
CCCCc1c(C)nc2c(OC)cccc2c1SCC(=O)O	10%	-17%
CC(C)NC[C@H](O)c1ccc(NS(C)(=O)=O)cc1	-25%	4%
CC1(C)C(\C=C/C=C\C=C/C=C2/N(CCCCS(=O)(=O)O)c3ccc4ccccc4c3C2(C)C)=[N+](CCCCS(=O)(=O)[O-])c2ccc3ccccc3c21	-28%	?
O=C(CN1Cc2ccccc2OC(c2ccccc2)C1)NCc1cccnc1 (stereo unspecified)	-35%	4%
COc1cccc2c1C(=O)c1c(O)c3c(c(O)c1C2=O)C[C@@](O)(C(=O)CO)C[C@@H]3O[C@H]1C[C@H](N)[C@H](O[C@@H]2CCCCO2)[C@H](C)O1	136%	22%
OCCN1CCN(CCCN2c3ccccc3Sc3ccc(Cl)cc32)CC1	35µM*!	2%
SMILES	EPAC2 antag	EPAC1 ag val
COc1cc(O)c2c(=O)cc(C)oc2c1CC=C(C)C	32µM*	?
COc1cc(-c2cc(C)c3cccc(OC)c3n2)cc2c1OCCN(C(=O)CC1NC(=O)c3ccccc31)C2 (stereo unspecified)	-3%	-1%
CN1CCN(c2ncc3nc(-c4cn(C)c5ccccc45)c(=O)n(CCC#N)c3n2)CC1	90%	112µM*
O=c1cc(O)cc(/C=C/c2ccc(O)c(O)c2)o1	-2%	2%
C[C@H]1C=C2C=C[C@H](C)[C@H](CC[C@@H]3C[C@@H](O)CC(=O)O3)[C@H]2[C@@H](OC(=O)[C@@H](C)CCO)C1	56µM*	-24%
COc1ccc(S[C@@H](CCN2CC[C@H](C)CCC2=O)c2ccccc2)cc1	?	-31%
CN(C)c1ncc2nc(-c3cc(F)cc(F)c3)c(=O)n(Cc3cccs3)c2n1	-22%	112µM*
C[C@H]1CC[C@@H]2N(C1)C[C@H]1[C@@H]3C[C@H]4[C@@H](C/C(=N\O)[C@H]5C[C@@H](O)CC[C@@]54C)[C@@H]3CC[C@H]1[C@]2(C)O	4%	-14%
Cc1c(C(=O)NCC2CC2)sc2ncnc(NCCN3CCCCC3)c12	10%	-21%
CCC(=O)O[C@]1(C(=O)SCF)[C@H](C)C[C@H]2[C@@H]3C[C@H](F)C4=CC(=O)C=C[C@]4(C)[C@@]3(F)[C@@H](O)C[C@@]21C	4%[56.6 µM]	-53%
